KDM5B inhibitor: Primary screen for KDM5B Histone Demethylases FDH-coupled qHTS; Lysine-specific demethylase 5B (Homo sapiens), Q9UGL1; KDM5B demethylase, FDH-coupled NADH fluorescence (FDH is formaldehyde dehydrogenase); Potency, µM (highest dose often 57.7 µM), usual class: inhibitors; hit rate 2.6% among 220,000; AID 1347165, 2019; active = well fitted inhibition curve with a large enough effect; also: nearly all actives have a fitted effect of over 70% in size
Target sequence (Q9UGL1 whole entry, looked up): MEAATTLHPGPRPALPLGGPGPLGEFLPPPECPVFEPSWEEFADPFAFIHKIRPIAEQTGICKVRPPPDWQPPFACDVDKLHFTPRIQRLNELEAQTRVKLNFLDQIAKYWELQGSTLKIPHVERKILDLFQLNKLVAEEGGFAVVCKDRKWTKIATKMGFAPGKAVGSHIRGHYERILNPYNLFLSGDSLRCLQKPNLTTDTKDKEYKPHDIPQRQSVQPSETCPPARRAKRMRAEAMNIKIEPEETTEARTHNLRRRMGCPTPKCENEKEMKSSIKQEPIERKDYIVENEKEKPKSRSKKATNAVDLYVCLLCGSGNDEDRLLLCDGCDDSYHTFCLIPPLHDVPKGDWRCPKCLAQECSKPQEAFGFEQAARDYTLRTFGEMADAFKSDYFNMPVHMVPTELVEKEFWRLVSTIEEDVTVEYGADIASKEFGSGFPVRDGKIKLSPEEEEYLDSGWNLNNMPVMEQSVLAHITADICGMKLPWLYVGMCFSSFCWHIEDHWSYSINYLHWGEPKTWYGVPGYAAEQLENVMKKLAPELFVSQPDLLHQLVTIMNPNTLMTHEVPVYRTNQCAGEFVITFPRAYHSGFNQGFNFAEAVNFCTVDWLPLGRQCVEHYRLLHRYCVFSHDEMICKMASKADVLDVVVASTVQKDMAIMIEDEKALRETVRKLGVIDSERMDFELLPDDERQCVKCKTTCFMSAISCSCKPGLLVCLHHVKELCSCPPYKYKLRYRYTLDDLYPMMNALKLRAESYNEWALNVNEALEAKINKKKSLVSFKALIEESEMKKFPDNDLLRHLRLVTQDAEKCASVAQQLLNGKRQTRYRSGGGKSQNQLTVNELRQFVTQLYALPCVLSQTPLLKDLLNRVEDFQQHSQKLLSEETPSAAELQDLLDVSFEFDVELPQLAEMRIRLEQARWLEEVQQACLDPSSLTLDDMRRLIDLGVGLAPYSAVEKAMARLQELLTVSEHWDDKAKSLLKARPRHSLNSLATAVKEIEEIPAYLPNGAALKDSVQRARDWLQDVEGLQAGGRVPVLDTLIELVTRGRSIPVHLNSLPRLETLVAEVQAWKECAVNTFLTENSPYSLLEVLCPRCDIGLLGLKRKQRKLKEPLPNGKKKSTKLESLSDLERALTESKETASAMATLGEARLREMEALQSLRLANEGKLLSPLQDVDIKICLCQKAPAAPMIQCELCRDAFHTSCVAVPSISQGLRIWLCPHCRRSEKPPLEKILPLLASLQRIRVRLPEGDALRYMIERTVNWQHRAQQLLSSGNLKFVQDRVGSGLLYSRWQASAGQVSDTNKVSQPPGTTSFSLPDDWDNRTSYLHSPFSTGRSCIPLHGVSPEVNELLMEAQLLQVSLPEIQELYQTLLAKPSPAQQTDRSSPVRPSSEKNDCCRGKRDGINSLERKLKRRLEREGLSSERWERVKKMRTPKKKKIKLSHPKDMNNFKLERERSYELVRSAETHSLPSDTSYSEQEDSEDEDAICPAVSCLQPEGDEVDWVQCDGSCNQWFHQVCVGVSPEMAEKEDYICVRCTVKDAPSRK
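Inhibition is measured as reduced NADH fluorescence generation from FDH coupling to formaldehyde release. Truncated KDM5BΔAP at 200 nM final acts on H3K4me3 peptide (12.5 µM in substrate mix) in pH 7.5 HEPES buffer with Tween-20, 30 min, room temperature.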
A number is an active result; - = inactive. This is one part of a sample in which hits are shown more often than they occur.

SMILES	KDM5B inhibitor
O=C(O)Cn1ccc2cc(OCCc3cccc(-c4ccccc4F)c3)cnc21	32µM
COCCNC(=O)c1noc(-c2ccccc2F)n1	-
COc1cccc(N2CC(C(=O)NCc3cccs3)NC2=O)c1 (stereo not given)	-
CCN(C(=O)CC1COc2ccc(C(=O)N(C)C)cc2N1C)C1CCOCC1 (stereo not given)	-
CNC(=O)[C@@H]1CN(C(=O)c2ccc(Cl)s2)C[C@H]1c1nc(COC)no1	-
CC(C)c1ccc(NC(=O)c2nc3ccccc3nc2N2CCOCC2)cc1	-
CNC(=S)NNC(=O)c1csc(C(C)C)c1	-
Cc1ccccc1-n1cc(CN(C)C(=O)CN2CC3(CCCC3)CC2=O)cn1	-
O=C1CCN(Cc2cccc(F)c2)CCCC(CO)CCN1 (stereo not given)	-
CNc1nc(-c2ccc(NS(C)(=O)=O)cc2)cs1	-
CCOC(=O)c1oc2ccc(S(=O)(=O)NCC3Cn4cccc4C(=O)N3C)cc2c1C (stereo not given)	-
Cc1nc(-c2cccc(Cl)c2)n(CC(=O)NCc2ccc(F)cc2)c(=O)c1CCO	-
CCOc1cc(C(=O)Nc2ccc(OC)cc2)nc2ccc(Cl)cc12	-
CN(C)c1ccc(C(=O)N2CCc3c(sc4ncnc(N)c34)C2)cc1	-
CC1C(=O)CCN(CCCO)C1C (stereo not given)	-
Cc1nc2ccccc2nc1SCC(=O)NCc1ccccc1	-
CC1CCC(Nc2ncncc2-c2nc(-c3ccccc3)no2)CC1 (stereo not given)	-
CC(=O)c1cn(CC(=O)N2CCOCC2)c2ccccc12	-
COCCN1CC(C(=O)N2CCC(O)(c3ccc(F)cc3)CC2)CCC1=O (stereo not given)	-
COc1ccc(-c2ccnc(N[C@H]3CO[C@H]4[C@@H]3OC[C@@H]4NC(=O)NCc3ccccc3)n2)cc1	25µM
CCOC(=O)C1CCCN(C(=O)c2ccc3nccn3c2)C1 (stereo not given)	-
CCc1noc(-c2cn(C3CCN(C(=O)c4cccc5[nH]ccc45)CC3)nn2)n1	31.6µM
COc1cc(NC(=O)Cn2c(Nc3cc(C)cc(C)c3)nc(C)cc2=O)cc(OC)c1OC	-
CC1=C(c2ccc(C)c(C)c2)S(=O)(=O)N(CC(=O)NCc2ccc3c(c2)OCO3)C1=O	-
Cc1cccc(NC(=O)CCc2ncc(-c3ccc(F)cc3)o2)c1C	-
SMILES	KDM5B inhibitor
CCCOc1cccc(C(=O)Nc2cc(C(C)(C)C)on2)c1	-
Cc1ccc2c(c1)nc1n2[C@@H](CNCc2nccn2C)COC1	-
Cc1ccc(Cl)cc1NC(=O)CN1C(=O)NC2(CCCCC2)C1=O	-
COc1ccccc1N1CCN(C(=O)C[C@@H]2O[C@H](CNC(=O)c3cccc(F)c3)[C@@H](O)[C@H]2O)CC1	-
CC(Sc1ccc(Cl)cc1)C(=O)Nc1ccc(C(C)C)cc1 (stereo not given)	-
CC(C)CCNC(=O)c1cc2cc(N(C)S(C)(=O)=O)ccc2s1	-
CCCCNC(=O)CC(c1cccc([N+](=O)[O-])c1)c1c[nH]c2c(CC)cccc12 (stereo not given)	-
COCCNC(=O)c1noc(-c2ccc[nH]c2=O)n1	28.2µM
C[S+](=O)([O-])N1CCC(Cn2ccc3c(N4CCOCC4)nc(-c4ccc(F)cc4)cc32)CC1	-
COc1ccc(/C(O)=C2\C(=O)C(=O)NC2c2ccc(C(C)(C)C)cc2)cc1F (stereo not given)	-
CCC(=O)N1N=C(c2ccco2)CC1c1ccc2nccnc2c1 (stereo not given)	-
COc1cccc(CNC(=O)N[C@@H]2CN(c3ncccn3)C[C@H]2CN(C)C)c1	28µM
CC(C)S(=O)(=O)CCNc1nccc(-c2cccnc2)n1	31.6µM
COc1ccccc1CN(C)C(=O)Cc1c(C)nc2ccccc2c1C	-
CC(=O)c1ccc(NC(=O)N[C@H]2CO[C@H]3[C@@H]2OC[C@@H]3n2nnnc2Oc2cccc(N(C)C)c2)cc1	-
Cc1cccc(NC(=O)c2ccc(S(=O)(=O)NCc3cccnc3)cc2)c1C	-
CCOc1ccccc1NC(=O)CCc1ncc(-c2ccc(C)cc2)o1	-
O=C(Cn1cccc1-c1nc(-c2ccccc2)no1)Nc1ccccc1	-
Cc1ccc(-c2cc3c(=O)n(CCNC(=O)c4ccccc4F)ccn3n2)c(C)c1	-
O=C(c1ccc2cc[nH]c2c1)N1CCC2(CC1)N=C(c1cccc(Br)c1)NO2	28µM
Cc1ccc(C(=O)N2CCCCCCNC(=O)[C@@H]3C[C@@H](C(=O)N4CCc5ccccc5C4)C[C@@H]32)s1	-
CCCNC(=O)c1c(C)oc2ccn(Cc3ccc(F)cc3)c(=O)c12	-
Cc1ccc[n+]([O-])c1C	-
COc1ccc(C(=O)N2CCc3ccc(C(=O)NCc4cccs4)cc32)cc1	-
CC(C)(Oc1nn(CC2CC2)c2ccc(CN3CCCC3)cc12)C(=O)Nc1cccnc1	28µM
SMILES	KDM5B inhibitor
O=C(NCCCN1CCCc2ccccc21)c1cccnc1N1CC2CC(C1)[C@H]1CCCC(=O)N1C2 (stereo not given in full)	28µM
Cc1cc(C)cc(Nc2nc(C)cc(=O)n2CC(=O)Nc2cccc(C#N)c2)c1	28.2µM
Cc1cccc(CCNC(=O)c2noc(-c3ccc4c(c3)OCO4)n2)c1	32µM
O=C(NCCc1ccc(Cl)cc1)c1nc(-c2ccccc2)c2ccccn12	28.2µM
COC(=O)CNC(=O)c1nc2sccn2c1Br	-
CC(C)c1ccc(C(=O)NCCCNC(=O)c2cc3ccccc3[nH]2)cc1	-
CCCCC(CC)CNC(=S)Nc1ccc(C(C)CC)cc1 (stereo not given)	-
COCCNC(=O)c1cc(-c2ccccc2C(F)(F)F)nc2onc(C3CCCN3)c12 (stereo not given)	-
CSCCC(NC(=O)Cc1cccc(C(F)(F)F)c1)c1nc2ccccc2s1 (stereo not given)	-
CC(C)(C)C(=O)/C=c1/[nH]c(=O)/c(=C/c2ccc(F)c(F)c2)s1	-
COc1cc(C(=O)NCc2c[nH]c3ncccc23)nc2ccccc12	-
Cc1ccccc1C1(O)CCN(C(=O)c2ccc(C#CC(C)(C)O)o2)C1 (stereo not given)	-
CCCCCc1ccc(N=Cc2ccc(OCC(C)CC)cc2O)cc1 (stereo not given)	-
O=C1[C@H]2CC[C@H](CN(Cc3cccc(N4CCOCC4)c3)C2)N1CC1CCC1	-
C[S+](=O)([O-])c1ccc(-c2nc(C(=O)NCCc3ccc(Cl)cc3)n3ccccc23)cc1	89µM
O=C(NCc1ccccc1Cl)c1noc(-c2ccc(F)cc2)n1	-
COc1ccc(CNC(=O)CCn2ccn3nc4c(c3c2=O)CCCC4)c(OC)c1	-
Cc1ccc(C(=O)NCc2nnc3c(-c4nc(C)no4)cccn23)cc1	28µM
CC(=O)Nc1cccc(-c2n[nH]c3c2CC(=O)N(Cc2ccccc2)C3)c1	-
CC(Oc1ccc2ccc(=O)oc2c1)C(=O)NCCc1ccc(F)cc1 (stereo not given)	-
COc1ccc(NC(=O)Cc2cnc(-n3cccc3)s2)c(OC)c1	-
COC[C@@H]1CCCN1Cc1cn(-c2ccccc2)nc1-c1ccc(OC)cc1F	-
COc1ccc(C2c3c(n[nH]c3C)C(=O)N2c2ccc(C)cc2)cc1 (stereo not given)	-
CCCn1c(=O)n(CC(=O)Nc2ccccc2OC)c(=O)c2c1nc(C)n2CCOC	-
O=C(N[C@H]1CCN2C(=O)c3cc(-c4ccsc4)ccc3NC(=O)[C@@H]2C1)c1cccs1	22µM
SMILES	KDM5B inhibitor
O=C(NCc1ccc(N2CCCC2)nc1)c1ccc(F)cc1	-
CC(C)n1nc(C(=O)Nc2cccc(C(F)(F)F)c2)c2ccccc2c1=O	-
CN1CCN(CCNC(=O)c2cc(-c3ccccc3)cn2C)CC1	-
COc1ccc(Cl)cc1NC(=O)CSc1nc2ccccc2nc1C	-
Cc1ccc(C(=O)Nc2ccc3nc(SCC(=O)N4CCC(C)CC4)sc3c2)cc1	-
Cc1ccc2c(C(=O)N3CCCCCC3)cc(NC(=O)C3CC3)cc2n1	28µM

Bioassay records: PubChem BioAssay, National Center for Advancing Translational Sciences (NCATS)
